# Measured values taken from ChEMBL document CHEMBL1961873, “Compounds: GSK PKIS; Assays: Nanosyn kinase panel” (2012).
# Experiments:
# [1] = target: T1, Mitogen-activated protein kinase 12 (Homo sapiens) (UniProt P53778); settings: at 1 µM;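 further: values are averaged p38gamma kinase inhibition readings, compounds tested at 1 µM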
# T1 sequence (whole entry): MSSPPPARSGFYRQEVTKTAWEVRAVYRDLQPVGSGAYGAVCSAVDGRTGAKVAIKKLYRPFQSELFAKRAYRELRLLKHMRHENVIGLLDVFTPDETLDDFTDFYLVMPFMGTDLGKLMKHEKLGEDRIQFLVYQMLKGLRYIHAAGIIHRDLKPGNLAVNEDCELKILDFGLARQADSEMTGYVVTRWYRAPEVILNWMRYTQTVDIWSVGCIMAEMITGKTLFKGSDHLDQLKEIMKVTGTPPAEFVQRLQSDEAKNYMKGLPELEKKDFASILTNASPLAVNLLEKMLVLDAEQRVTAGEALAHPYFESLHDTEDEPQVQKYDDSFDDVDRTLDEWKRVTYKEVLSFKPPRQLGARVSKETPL
# [2] = target: SRSF protein kinase 1 (Homo sapiens) (UniProt Q96SB4); settings: at 0.1 µM
# [3] = target: SRSF protein kinase 1 (Homo sapiens) (UniProt Q96SB4); settings: at 1 µM
# [4] = target: Phosphatidylinositol 4,5-bisphosphate 3-kinase catalytic subunit alpha isoform (Homo sapiens) (UniProt P42336); settings: at 0.1 µM
# [5] = target: Phosphatidylinositol 4,5-bisphosphate 3-kinase catalytic subunit alpha isoform (Homo sapiens) (UniProt P42336); settings: at 1 µM
# [6] = target: T2, Phosphatidylinositol 4,5-bisphosphate 3-kinase catalytic subunit delta isoform (Homo sapiens) (UniProt O00329); settings: at 0.1 µM
# T2 sequence (whole entry): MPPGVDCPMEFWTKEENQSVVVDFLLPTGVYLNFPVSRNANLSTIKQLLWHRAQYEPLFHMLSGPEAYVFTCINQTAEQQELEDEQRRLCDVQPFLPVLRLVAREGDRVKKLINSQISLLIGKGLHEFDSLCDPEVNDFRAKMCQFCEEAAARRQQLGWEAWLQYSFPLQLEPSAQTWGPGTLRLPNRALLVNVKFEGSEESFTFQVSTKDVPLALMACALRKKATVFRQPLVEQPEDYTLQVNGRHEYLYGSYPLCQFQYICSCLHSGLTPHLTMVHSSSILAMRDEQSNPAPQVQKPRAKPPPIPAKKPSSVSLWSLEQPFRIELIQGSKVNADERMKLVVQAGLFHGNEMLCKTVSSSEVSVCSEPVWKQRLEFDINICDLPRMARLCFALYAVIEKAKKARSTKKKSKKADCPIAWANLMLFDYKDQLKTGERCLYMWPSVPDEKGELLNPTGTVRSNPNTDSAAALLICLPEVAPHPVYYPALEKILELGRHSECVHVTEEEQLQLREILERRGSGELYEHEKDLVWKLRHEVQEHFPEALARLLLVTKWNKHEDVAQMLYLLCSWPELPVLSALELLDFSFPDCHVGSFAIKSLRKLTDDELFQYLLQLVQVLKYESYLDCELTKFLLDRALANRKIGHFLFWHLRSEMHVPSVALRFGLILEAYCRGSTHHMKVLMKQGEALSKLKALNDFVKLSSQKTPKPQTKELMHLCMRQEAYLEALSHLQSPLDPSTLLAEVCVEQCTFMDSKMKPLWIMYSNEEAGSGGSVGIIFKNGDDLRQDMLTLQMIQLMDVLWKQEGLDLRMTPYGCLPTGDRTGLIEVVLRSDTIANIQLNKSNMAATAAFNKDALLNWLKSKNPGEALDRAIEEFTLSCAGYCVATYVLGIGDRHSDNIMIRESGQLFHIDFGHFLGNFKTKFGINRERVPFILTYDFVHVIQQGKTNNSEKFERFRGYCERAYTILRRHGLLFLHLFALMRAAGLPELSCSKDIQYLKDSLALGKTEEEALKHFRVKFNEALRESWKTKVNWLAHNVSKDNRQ
# [7] = target: T2, Phosphatidylinositol 4,5-bisphosphate 3-kinase catalytic subunit delta isoform (Homo sapiens); settings: at 1 µM
# [8] = target: Phosphatidylinositol 4-kinase beta (Homo sapiens) (UniProt Q9UBF8); settings: at 0.1 µM
# [9] = target: Phosphatidylinositol 4-kinase beta (Homo sapiens) (UniProt Q9UBF8); settings: at 1 µM
# [10] = target: Sphingosine kinase 1 (Homo sapiens) (UniProt Q9NYA1); settings: at 0.1 µM;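 further: mean percent inhibition of SPHK1 activity, measured within the GSK PKIS screening panel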
# Sphingosine kinase 1 (Homo sapiens), sequence (Q9NYA1 whole entry): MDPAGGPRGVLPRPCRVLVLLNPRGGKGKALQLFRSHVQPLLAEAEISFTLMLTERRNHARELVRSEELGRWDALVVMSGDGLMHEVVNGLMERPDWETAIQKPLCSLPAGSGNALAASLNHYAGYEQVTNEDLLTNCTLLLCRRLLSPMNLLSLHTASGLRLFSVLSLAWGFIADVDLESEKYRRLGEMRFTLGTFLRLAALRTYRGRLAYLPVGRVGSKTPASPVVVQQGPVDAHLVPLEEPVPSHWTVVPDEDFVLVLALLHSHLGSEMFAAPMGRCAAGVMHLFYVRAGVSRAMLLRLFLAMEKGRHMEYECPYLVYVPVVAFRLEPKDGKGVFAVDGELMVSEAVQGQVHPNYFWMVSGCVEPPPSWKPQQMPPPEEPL
# Phosphatidylinositol 4-kinase beta (Homo sapiens), sequence (Q9UBF8 2-816 limits assumed): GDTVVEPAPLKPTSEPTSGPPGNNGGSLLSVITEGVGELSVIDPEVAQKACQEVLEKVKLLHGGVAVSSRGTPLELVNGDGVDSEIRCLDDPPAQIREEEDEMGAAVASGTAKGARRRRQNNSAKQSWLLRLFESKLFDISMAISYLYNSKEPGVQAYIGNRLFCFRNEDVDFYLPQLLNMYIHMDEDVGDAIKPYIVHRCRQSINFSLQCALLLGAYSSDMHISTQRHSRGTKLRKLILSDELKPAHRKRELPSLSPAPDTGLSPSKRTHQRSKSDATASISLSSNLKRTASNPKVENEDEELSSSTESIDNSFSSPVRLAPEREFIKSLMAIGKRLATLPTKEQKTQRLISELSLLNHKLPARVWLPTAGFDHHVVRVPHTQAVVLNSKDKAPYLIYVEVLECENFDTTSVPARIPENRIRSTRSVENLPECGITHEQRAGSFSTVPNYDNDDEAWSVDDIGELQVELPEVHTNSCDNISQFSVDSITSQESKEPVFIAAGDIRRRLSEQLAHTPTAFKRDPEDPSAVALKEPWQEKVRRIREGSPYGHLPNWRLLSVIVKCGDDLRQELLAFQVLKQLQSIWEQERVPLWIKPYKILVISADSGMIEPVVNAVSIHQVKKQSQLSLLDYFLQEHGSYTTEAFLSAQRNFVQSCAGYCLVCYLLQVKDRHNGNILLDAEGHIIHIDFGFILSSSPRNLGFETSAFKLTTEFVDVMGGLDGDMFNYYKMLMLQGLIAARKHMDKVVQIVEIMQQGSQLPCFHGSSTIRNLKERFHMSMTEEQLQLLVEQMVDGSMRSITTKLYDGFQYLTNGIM
# SRSF protein kinase 1 (Homo sapiens), sequence (Q96SB4 whole entry, canonical isoform): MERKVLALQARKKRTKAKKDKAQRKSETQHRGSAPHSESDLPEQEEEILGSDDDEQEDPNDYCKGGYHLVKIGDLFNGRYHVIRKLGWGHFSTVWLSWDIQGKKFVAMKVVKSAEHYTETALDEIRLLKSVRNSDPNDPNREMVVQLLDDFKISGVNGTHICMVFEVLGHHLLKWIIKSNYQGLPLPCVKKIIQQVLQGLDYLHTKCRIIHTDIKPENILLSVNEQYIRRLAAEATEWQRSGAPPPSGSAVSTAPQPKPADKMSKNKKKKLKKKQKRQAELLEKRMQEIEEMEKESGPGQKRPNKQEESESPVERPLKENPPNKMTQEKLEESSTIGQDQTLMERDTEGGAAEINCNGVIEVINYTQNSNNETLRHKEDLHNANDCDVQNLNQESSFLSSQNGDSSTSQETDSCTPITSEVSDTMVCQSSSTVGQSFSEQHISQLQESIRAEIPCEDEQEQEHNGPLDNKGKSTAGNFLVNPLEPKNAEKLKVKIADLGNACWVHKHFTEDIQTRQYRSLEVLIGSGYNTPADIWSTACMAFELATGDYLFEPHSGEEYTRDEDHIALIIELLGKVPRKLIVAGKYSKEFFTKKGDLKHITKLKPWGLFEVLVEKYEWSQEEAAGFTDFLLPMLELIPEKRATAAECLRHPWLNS
# Phosphatidylinositol 4,5-bisphosphate 3-kinase catalytic subunit alpha isoform (Homo sapiens), sequence (P42336 whole entry, canonical isoform): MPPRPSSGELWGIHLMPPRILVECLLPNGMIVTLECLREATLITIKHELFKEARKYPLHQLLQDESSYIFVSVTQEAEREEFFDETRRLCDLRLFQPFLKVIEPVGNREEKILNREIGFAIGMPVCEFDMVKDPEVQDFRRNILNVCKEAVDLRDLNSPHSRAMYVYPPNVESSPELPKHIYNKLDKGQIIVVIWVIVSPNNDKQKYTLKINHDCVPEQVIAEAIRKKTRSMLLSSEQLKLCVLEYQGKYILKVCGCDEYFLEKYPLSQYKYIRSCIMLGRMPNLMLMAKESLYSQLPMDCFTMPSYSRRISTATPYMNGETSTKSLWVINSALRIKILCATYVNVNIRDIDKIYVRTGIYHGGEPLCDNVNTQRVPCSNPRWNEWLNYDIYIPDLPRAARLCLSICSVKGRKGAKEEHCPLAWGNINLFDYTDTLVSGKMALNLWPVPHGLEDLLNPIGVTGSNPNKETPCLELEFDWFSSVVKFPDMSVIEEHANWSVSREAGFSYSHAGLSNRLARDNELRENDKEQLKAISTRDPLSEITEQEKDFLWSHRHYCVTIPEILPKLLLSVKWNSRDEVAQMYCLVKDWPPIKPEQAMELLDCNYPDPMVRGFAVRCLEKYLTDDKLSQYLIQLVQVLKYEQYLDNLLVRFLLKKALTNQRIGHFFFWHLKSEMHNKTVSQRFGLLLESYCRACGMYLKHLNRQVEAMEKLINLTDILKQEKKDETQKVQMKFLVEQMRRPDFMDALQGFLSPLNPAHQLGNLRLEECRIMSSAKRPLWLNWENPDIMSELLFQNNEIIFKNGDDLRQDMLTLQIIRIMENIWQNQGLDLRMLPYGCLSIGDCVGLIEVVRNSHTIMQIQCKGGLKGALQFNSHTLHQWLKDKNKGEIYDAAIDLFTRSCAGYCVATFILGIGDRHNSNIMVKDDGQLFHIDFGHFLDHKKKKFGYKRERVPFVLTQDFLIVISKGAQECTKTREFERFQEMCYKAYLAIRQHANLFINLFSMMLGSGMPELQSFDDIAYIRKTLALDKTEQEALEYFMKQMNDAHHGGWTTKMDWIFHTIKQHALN
SMILES,inhibition [1],inhibition [2],inhibition [3],inhibition [4],inhibition [5],inhibition [6],inhibition [7],inhibition [8],inhibition [9],inhibition [10]
Nc1nccc(-c2c(-c3ccc(F)cc3)nn3cc(C(F)(F)F)ccc23)n1,1.01%,-0.96%,-1.1%,0.15%,0.75%,0.55%,0.3%,-4.79%,-4.51%,4.09%
O=C1Nc2ccccc2/C1=C/Nc1ccc2[nH]c(=O)[nH]c2c1,3.5%,-1.11%,-0.39%,4.42%,4.19%,1.87%,2.83%,-0.1%,2.4%,11.5%
Cc1nc(-c2ccccc2)n2nc(NCCCN3CCOCC3)ncc12,2.42%,-2.28%,-2.05%,1.91%,1.2%,-0.22%,0.85%,4.37%,0.1%,0.59%
NS(=O)(=O)c1ccc(Nc2cc(-c3cccc(O)c3)n[nH]2)cc1,3.15%,-3.05%,-2.8%,4.26%,7.56%,2.48%,4.98%,-1.18%,-1.14%,1.67%
Nc1nccc(C#Cc2cncnc2Nc2ccc(OCc3cccc(F)c3)c(Cl)c2)n1,3.22%,-1.73%,-2.48%,2.82%,4.72%,1.22%,4.71%,-2.78%,-0.63%,-2.09%
CN(c1ccc(NC(=O)Nc2ccc(OC(F)(F)F)cc2)cc1)c1ccnc(Nc2cccc(S(N)(=O)=O)c2)n1,11.2%,-0.74%,1.1%,2.98%,5.04%,1.08%,3.29%,-1.47%,3.37%,-0.13%
NC(=O)c1cccc(Nc2nccc(Nc3cccc(F)c3)n2)c1,1.35%,-2.36%,-1.96%,-0.28%,1.22%,-1.45%,-4.65%,3.27%,1.27%,0.35%
Cc1cc(Cl)cc2c1NC(=O)C2=NNc1ccc(S(N)(=O)=O)cc1,2.01%,-1.22%,1.09%,0.48%,1.85%,0.72%,4.67%,-5.44%,3.24%,0.93%
Cc1ccc(NC(=O)CC2CC2)cc1-c1ccc(C(=O)NCC2CC2)cc1,2.02%,-0.1%,1.32%,2.05%,3.63%,0.9%,1.78%,-3.28%,-2.41%,-0.38%
COc1cccc(-n2ncc3c(N/N=C/c4ccc(S(C)(=O)=O)cc4)ncnc32)c1,2.32%,-0.76%,0.02%,1.3%,1.54%,1%,2.43%,-0.72%,-2.28%,-1.72%
Cc1ccc(Nc2ccnc(Nc3cccc(C(N)=O)c3)n2)cc1O,1.74%,-1.01%,1.41%,1.78%,3.39%,2.88%,9.7%,3.13%,1.94%,0.79%
COc1ccc2ncnc(Nc3ccc(OCc4ccccc4)cc3)c2c1,1.88%,-1.2%,-0.4%,2.14%,1.05%,1.99%,2.84%,1.57%,1.15%,-0.95%
Cc1cc(O)cc(C)c1/C=C/c1cncc(C(=O)N(C)C)c1,2.68%,-0.98%,-1.41%,1.77%,0.49%,1.59%,1.73%,-2.1%,0.47%,-0.11%
Nc1ccc(C#Cc2cncnc2Nc2ccc(OCc3cccc(F)c3)c(Cl)c2)cc1,2.1%,-1.42%,-0.29%,2.27%,3.14%,0.98%,1.62%,5.59%,0.07%,0.21%
Cc1ccc2c(c1)/C(=N/Nc1ccc(S(N)(=O)=O)cc1)C(=O)N2,-0.05%,-2.83%,-5.98%,-1.13%,8.11%,1.23%,2.01%,6.34%,1.81%,-1.11%
CS(=O)(=O)Nc1cccc(-c2ccc3c(NC(=O)C4CC4)n[nH]c3c2)c1,0.75%,-2.53%,-4.93%,-0.25%,-0.59%,1.13%,4.97%,-1.63%,4.39%,0.08%
NS(=O)(=O)c1ccc(N/N=C2\C(=O)Nc3ccc(Cl)cc32)cc1,2.14%,-1.45%,0.49%,2.11%,2.12%,0.01%,0.13%,5.17%,-1.54%,0.4%

SMILES,inhibition [1],inhibition [2],inhibition [3],inhibition [4],inhibition [5],inhibition [6],inhibition [7],inhibition [8],inhibition [9],inhibition [10]
NS(=O)(=O)c1cccc(Nc2cc(-c3ccc(F)cc3)n[nH]2)c1,1.49%,-1.05%,3.13%,1.31%,3.66%,-0.13%,0.5%,2.18%,0.88%,0.58%
O=C(Nc1ccc(Oc2ccc3[nH]c(NC(=O)c4ccco4)nc3c2)cc1)Nc1cc(C(F)(F)F)ccc1F,3.11%,-0.3%,5.87%,-0.31%,0.01%,0.36%,2.96%,1.45%,1.53%,0.3%
CCOc1nccc2c1nc(-c1nonc1N)n2CC,3.14%,0.65%,6.12%,2.9%,1.35%,0.56%,0.99%,7.22%,0.43%,0.81%
CN1CCN(C(=O)c2ccc(NC(=O)Nc3ccc(N(C)c4ccnc(Nc5ccc(CS(C)(=O)=O)cc5)n4)cc3)cc2)CC1,2.72%,-1.98%,-1.99%,3.38%,2.56%,1.78%,4.04%,0.19%,1.27%,0%
CCS(=O)(=O)c1ccc(OC)c(Nc2ncc(-c3cccc(OC)c3)o2)c1,2.08%,-1.9%,-1.28%,1.81%,2%,3.48%,3.98%,3.39%,-0.15%,-0.07%
Cc1ccc(C(=O)NC2CC2)cc1-c1ccc2[nH]ncc2c1,-1.96%,-0.04%,1.22%,-3.9%,-3.53%,-1.94%,-0.26%,4.33%,-2.52%,-0.6%
Nc1nccc(-c2c(-c3ccc(F)cc3)ncn2CCCN2CCOCC2)n1,3.58%,-1.35%,-2.36%,3.59%,3.13%,0.42%,3.48%,-8.25%,-2.19%,2.43%
NS(=O)(=O)c1ccc(-c2cc3ccncc3cc2OCc2ccccc2)cc1,2.36%,-1.87%,0.04%,3.71%,4.7%,1.97%,2.98%,3.31%,0.15%,1.82%
COc1cccc(-n2ncc3c(N/N=C/c4ccc(C)cc4)ncnc32)c1,6.67%,-3.85%,-1.68%,5.44%,7.64%,1.43%,5.9%,-1.45%,3.16%,3.47%
COc1cccc(-n2nc(C)c3c(N/N=C(\C)c4ccncc4)ncnc32)c1,0.35%,-2.19%,-2.27%,-0.84%,-0.14%,-1.39%,6.02%,-2.42%,-3.63%,1.12%
O=C1Nc2ccc(-c3cccnc3)cc2C1=Cc1cc(Br)c(O)c(Br)c1,2.31%,-1.92%,-2.45%,11.3%,55.5%,-8.03%,-3.91%,35.2%,77.7%,5.72%
CCS(=O)(=O)c1ccc(OC)c(Nc2nccc(N(C)c3ccc4c(C)n[nH]c4c3)n2)c1,3.12%,-3.64%,-4.44%,4.66%,3.7%,2.01%,2.75%,0.2%,-1.28%,4.16%
[O-][S+]1CCN(Cc2ccc(-c3ccc4ncnc(Nc5ccc(OCc6ccccc6)c(Cl)c5)c4c3)o2)CC1,1.59%,-1.34%,-2.79%,1.57%,0.92%,0.92%,2.1%,-2.13%,-0.85%,1.88%
ON=C1CCc2cc(-c3nc(C4CCNCC4)[nH]c3-c3ccncc3)ccc21,1%,-1.62%,-5.28%,-1.04%,0%,0.31%,3.08%,2.07%,-0.63%,-1.16%
OCc1ccc(-c2nc(-c3ccccn3)c(-c3ccc4c(c3)OCO4)[nH]2)cc1,2.49%,-1.33%,-3.19%,3.36%,2.23%,1.52%,3.07%,-1.63%,-0.21%,0%
COc1cc(Nc2nccc(-c3cnn4ncccc34)n2)cc(OC)c1,5.11%,-0.28%,4.85%,2.19%,20.5%,6.1%,35%,-0.41%,14.9%,0%
